Laboratory results reported in PubChem BioAssay AID1159580 (chemical genetic matrix, 2015).
The campaign covered roughly 5,500 compounds. About 2,000 (36%) were called active. About 18% were inconclusive and are not listed. No stated cut-off is given here; in the data, active means normalized growth mostly below about 0.91 (no sharp cut-off); inconclusive means no clear call, values can overlap the other calls; inactive means mostly above about 0.92. Some of the results follow.

Test: chemical genetic growth profiling, strain panel (AID 1159580);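 further: tested at 20 µM; growth read once vehicle control cultures reached saturation at 30 °C; 1 = growth at the plate median or of vehicle wells; lower values mean less growth of the strain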
Details: growth OD

Measured: normalized growth

Cc1nnc(NS(=O)(=O)c2ccc(N)cc2)s1
inactive: S. cerevisiae deletion strains, locus YKL009W, strain mrt4, active compounds read low 1.05 | S. cerevisiae deletion strains, locus YKL068W, active compounds read low 0.996 | S. cerevisiae deletion strains, locus YKL085W, strain MDH1 (second series), active compounds read low 0.998 | S. cerevisiae deletion strains, locus YKL085W, strain MDH1, active compounds read low 0.998 | S. cerevisiae deletion strains, locus YKL160W, strain elf1, active compounds read low 1.01 | S. cerevisiae deletion strains, locus YKL190W, strain CNB1, active compounds read low 1.02 | S. cerevisiae deletion strains, locus YKR001C, strain vps1, active compounds read low 1.02 | S. cerevisiae deletion strains, locus YKR026C, strain gcn3, active compounds read low 1.01 | S. cerevisiae deletion strains, locus YKR091W, strain srl3, active compounds read low 0.99 | S. cerevisiae deletion strains, locus YLL001W, strain dnm1, active compounds read low 0.995 | S. cerevisiae deletion strains, locus YLL026W, active compounds read low 0.998 | S. cerevisiae deletion strains, locus YLL041C, strain sdh2, active compounds read low 1 | S. cerevisiae deletion strains, locus YLR027C, strain aat2, active compounds read low 1.01 | S. cerevisiae deletion strains, locus YLR039C, strain RIC1, active compounds read low 1.09 | S. cerevisiae deletion strains, locus YLR058C, strain SHM2, active compounds read low 1.01 | S. cerevisiae deletion strains, locus YLR102C, strain apc9, active compounds read low 0.985 | S. cerevisiae deletion strains, locus YLR113W, strain HOG1, active compounds read low 0.966 | S. cerevisiae deletion strains, locus YLR221C, strain rsa3, active compounds read low 1.01 | S. cerevisiae deletion strains, locus YLR258W, strain gsy2, active compounds read low 0.997 | S. cerevisiae deletion strains, locus YLR262C, strain YPT6 (second series), active compounds read low 0.99 | S. cerevisiae deletion strains, locus YLR262C, strain YPT6, active compounds read low 1.07 | S. cerevisiae deletion strains, locus YLR268W, strain sec22, active compounds read low 1.04 | S. cerevisiae deletion strains, locus YLR320W, strain mms22, active compounds read low 0.99 | S. cerevisiae deletion strains, locus YLR330W, strain CHS5, active compounds read low 1.01 | S. cerevisiae deletion strains, locus YLR342W, strain FKS1 (second series), active compounds read low 1.04 | S. cerevisiae deletion strains, locus YLR342W, strain FKS1, active compounds read low 0.996 | S. cerevisiae deletion strains, locus YLR357W, strain rsc2, active compounds read low 1.03 | S. cerevisiae deletion strains, locus YLR370C, strain arc18, active compounds read low 1.01 | S. cerevisiae deletion strains, locus YLR371W, strain rom2, active compounds read low 0.984 | S. cerevisiae deletion strains, locus YLR384C, strain iki3, active compounds read low 1 | S. cerevisiae deletion strains, locus YLR418C, strain cdc73, active compounds read low 1.04 | S. cerevisiae deletion strains, locus YML016C, strain PPZ1, active compounds read low 1.01 | S. cerevisiae deletion strains, locus YML032C, strain rad52, active compounds read low 1.01 | S. cerevisiae deletion strains, locus YML120C, strain ndi1, active compounds read low 0.987 | S. cerevisiae deletion strains, locus YML124C, strain tub3, active compounds read low 1 | S. cerevisiae deletion strains, locus YMR058W, strain fet3, active compounds read low 0.998 | S. cerevisiae deletion strains, locus YMR078C, strain ctf18, active compounds read low 0.991 | S. cerevisiae deletion strains, locus YMR125W, strain sto1, active compounds read low 0.998 | S. cerevisiae deletion strains, locus YMR129W, active compounds read low 1.01 | S. cerevisiae deletion strains, locus YMR205C, strain PFK2, active compounds read low 1 | S. cerevisiae deletion strains, locus YMR223W, strain ubp8, active compounds read low 0.997 | S. cerevisiae deletion strains, locus YMR231W, strain pep5, active compounds read low 1 | S. cerevisiae deletion strains, locus YMR263W, strain SAP30, active compounds read low 1.01 | S. cerevisiae deletion strains, locus YMR307W, strain GAS1, active compounds read low 0.987 | S. cerevisiae deletion strains, locus YNL067W, strain RPL9B, active compounds read low 1.02 | S. cerevisiae deletion strains, locus YNL071W, strain lat1, active compounds read low 0.993 | S. cerevisiae deletion strains, locus YNL128W, strain TEP1, active compounds read low 1.03 | S. cerevisiae deletion strains, locus YNL153C, strain GIM3, active compounds read low 1.01 | S. cerevisiae deletion strains, locus YNL183C, strain NPR1, active compounds read low 0.953 | S. cerevisiae deletion strains, locus YNL209W, strain ssb2, active compounds read low 1.01 | S. cerevisiae deletion strains, locus YNL233W, strain BNI4, active compounds read low 1.01 | S. cerevisiae deletion strains, locus YNL248C, strain rpa49, active compounds read low 1.01 | S. cerevisiae deletion strains, locus YNL250W, strain rad50, active compounds read low 1.01 | S. cerevisiae deletion strains, locus YNL271C, strain bni1, active compounds read low 1 | S. cerevisiae deletion strains, locus YNL298W, strain CLA4, active compounds read low 1.03 | S. cerevisiae deletion strains, locus YNL307C, strain MCK1, active compounds read low 1 | S. cerevisiae deletion strains, locus YNL322C, strain KRE1 (second series), active compounds read low 0.999 | S. cerevisiae deletion strains, locus YNR049C, strain mso1, active compounds read low 1 | S. cerevisiae deletion strains, locus YNR052C, strain pop2, active compounds read low 0.989 | S. cerevisiae deletion strains, locus YOL006C, strain TOP1, active compounds read low 1.04 | S. cerevisiae deletion strains, locus YOL012C, strain htz1 0.962 | S. cerevisiae deletion strains, locus YOL147C, strain pex11, active compounds read low 0.986 | S. cerevisiae deletion strains, locus YOR001W, strain rrp6, active compounds read low 1 | S. cerevisiae deletion strains, locus YOR061W, strain CKA2, active compounds read low 1.01 | S. cerevisiae deletion strains, locus YOR069W, strain VPS5, active compounds read low 1.01 | S. cerevisiae deletion strains, locus YOR070C, strain gyp1, active compounds read low 1.01 | S. cerevisiae deletion strains, locus YOR080W, strain dia2, active compounds read low 1 | S. cerevisiae deletion strains, locus YOR083W, strain WHI5, active compounds read low 0.978 | S. cerevisiae deletion strains, locus YOR106W, strain vam3, active compounds read low 1.02 | S. cerevisiae deletion strains, locus YOR136W, strain idh2, active compounds read low 0.992 | S. cerevisiae deletion strains, locus YOR144C, strain elg1, active compounds read low 0.992 | S. cerevisiae deletion strains, locus YOR184W, strain ser1, active compounds read low 1.01 | S. cerevisiae deletion strains, locus YOR231W, strain MKK1, active compounds read low 1.01 | S. cerevisiae deletion strains, locus YOR265W, strain rbl2, active compounds read low 1 | S. cerevisiae deletion strains, locus YOR270C, strain vph1, active compounds read low 1.02 | S. cerevisiae deletion strains, locus YOR290C, strain snf2, active compounds read low 1 | S. cerevisiae deletion strains, locus YOR316C, strain cot1, active compounds read low 0.99 | S. cerevisiae deletion strains, locus YPL051W, strain arl3, active compounds read low 1 | S. cerevisiae deletion strains, locus YPL078C, strain atp4, active compounds read low 0.999 | S. cerevisiae deletion strains, locus YPL106C, strain sse1, active compounds read low 1.02 | S. cerevisiae deletion strains, locus YPL240C, strain hsp82, active compounds read low 1.02 | S. cerevisiae deletion strains, locus YPL241C, strain CIN2, active compounds read low 1.01 | S. cerevisiae deletion strains, locus YPL256C, strain CLN2, active compounds read low 0.979 | S. cerevisiae deletion strains, locus YPR119W, strain clb2, active compounds read low 0.989 | S. cerevisiae deletion strains, locus YPR141C, strain kar3, active compounds read low 1.01 | S. cerevisiae deletion strains, locus YPR163C, strain tif3, active compounds read low 0.992 | S. cerevisiae deletion strains, locus YPR167C, strain met16, active compounds read low 0.997 | S. cerevisiae deletion strains, strain wtn01, active compounds read low 1.02 | S. cerevisiae strains, strain wild type, active compounds read low 1.01
